An excerpt weighted towards active compounds, which were near 8.8% of everything screened.
HTT ATP protect: qHTS Multiplex Assay to Identify Dual Action Probes in a Cell Model of Huntington: Cytoprotection (ATP) | 0.14% of 230,000 active | Potency, µM (doses to about 56.4 µM), most hits filed as activators | PC12 HTT-Q103 induced, cytoprotection, ATP luminescence, 40 h | AID 1471, 2008; active = well fitted curve in the direction sought with a large enough effect; inconclusive = small, poorly fitted or top-dose-only effect, or another doubt; inactive = no such curve, though single readings can be large; an effect the other way counts as inactive or inconclusive; note: nearly all actives have a fitted effect of over 45% in size
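Stable PC12 Q103-GFP cells in serum-supplemented, phenol red-free DMEM; induction by tebufenozide at 100 nM final; compound dose series; cell viability quantified luminescently from ATP.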
ALDH1A1 block: qHTS Assay for Inhibitors of Aldehyde Dehydrogenase 1 (ALDH1A1); Aldehyde dehydrogenase 1A1 (Homo sapiens), P00352; Purified ALDH1A1, NADH fluorescence, propionaldehyde substrate; Potency, µM (series often up to 75.3 µM), hits mostly inhibitors; 7.3% of 220,000 active
Target sequence (P00352 whole entry, looked up): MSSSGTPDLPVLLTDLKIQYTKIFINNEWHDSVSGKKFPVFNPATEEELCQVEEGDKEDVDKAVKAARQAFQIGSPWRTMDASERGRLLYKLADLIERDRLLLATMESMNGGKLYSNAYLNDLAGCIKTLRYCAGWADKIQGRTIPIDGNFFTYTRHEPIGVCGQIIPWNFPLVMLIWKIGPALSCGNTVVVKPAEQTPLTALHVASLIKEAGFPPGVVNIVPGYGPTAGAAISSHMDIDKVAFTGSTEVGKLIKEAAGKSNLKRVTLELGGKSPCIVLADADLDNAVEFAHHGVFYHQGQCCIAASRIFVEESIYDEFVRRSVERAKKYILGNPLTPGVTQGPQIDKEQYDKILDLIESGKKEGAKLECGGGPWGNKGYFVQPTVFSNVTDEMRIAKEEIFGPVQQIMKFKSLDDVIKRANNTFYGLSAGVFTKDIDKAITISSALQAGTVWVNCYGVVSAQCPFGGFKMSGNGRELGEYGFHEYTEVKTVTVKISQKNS
HPGD block: qHTS Assay for Inhibitors of HPGD (15-Hydroxyprostaglandin Dehydrogenase) | purified HPGD, NADH fluorescence kinetic, PGE2 substrate | 4.3% of 150,000 active | AID 894, 2007 | Potency, µM, most hits filed as inhibitors
Target sequence (P15428 whole entry, looked up): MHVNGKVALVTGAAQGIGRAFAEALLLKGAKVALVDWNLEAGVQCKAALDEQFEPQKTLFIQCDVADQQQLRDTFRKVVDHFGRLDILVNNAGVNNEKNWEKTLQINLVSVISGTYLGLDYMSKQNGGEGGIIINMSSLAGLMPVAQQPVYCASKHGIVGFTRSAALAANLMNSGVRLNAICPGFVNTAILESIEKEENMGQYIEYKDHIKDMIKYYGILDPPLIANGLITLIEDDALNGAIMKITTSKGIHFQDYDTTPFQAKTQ
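20 nM HPGD preincubated 15 min at room temperature with compound in 50 mM Tris-HCl pH 8, 0.01% Tween 20. Started with 1 mM NAD+ and 30 uM prostaglandin E2; NADH fluorescence (360/450 nm) read 5 times over 30-s intervals, last minus first.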
HttQ103 aggreg: qHTS Multiplex Assay to Identify Dual Action Probes in a Cell Model of Huntington: Aggregate Formation (GFP); PC12 HttQ103-GFP aggregates, Acumen cytometry, 40 h; Potency, µM (titrated, usually from 46.1 µM), hits mostly inhibitors; 1.1% of 220,000 active; AID 1688, 2009; active = well fitted curve in the direction sought with a large enough effect; inconclusive = small, poorly fitted or top-dose-only effect, or another doubt; inactive = no such curve, though single readings can be large; an effect the other way counts as inactive or inconclusive; note: nearly all actives have a fitted effect of over 60% in size
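Aggregate formation scored by laser-scanning cytometer (488 excitation, 500–530 emission) in lysed PC12 cells expressing Q103-GFP after 100 nM tebufenozide induction; library tested in dose series, with ATPLite reagent added in the multiplex.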
Lamin A splicing: qHTS Assay for Modulators of Lamin A Splicing; HeLa LMNA splicing GFP/RFP minigene ratio, 48 h; 0.01% of 200,000 active; AID 1487, 2009; Potency, µM (doses to about 46.1 µM), actives largely listed as inhibitors; active = well fitted inhibition curve with a large enough effect in the signal ratio, with a control signal flat, not every such curve was filed as active; inconclusive = small, poorly fitted or top-dose-only effect, or effect the other way, or a change in a side signal; the % refers to the signal ratio
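Read-out is the ratio of GFP to DsRed2 object intensity, acquired by 488 nm laser-scanning cytometry on HeLa lamin A-EGFP minigene reporter cells. Compound incubation 48 hrs at 37 °C in Opti-MEM with 2% FBS; DMSO 0.5% final.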
A number is an active result; – = inactive; ? = inconclusive; · = not tested or not shown; [ ] = another dose, or the depositor's remark. Unless noted, calls come from the whole dose curve; as a rule, active = well fitted inhibition curve with a large enough effect (not every such curve was filed as active); inconclusive = small, poorly fitted or top-dose-only effect, or another doubt; inactive = no such curve, though single readings can be large or run the other way.

SMILES	HTT ATP protect	ALDH1A1 block	HPGD block	HttQ103 aggreg	Lamin A splicing
Cc1c(Cl)cccc1NS(=O)(=O)c1ccc2c(c1)C1C=CCC1C(c1ccc(C(=O)O)cc1)N2 (configuration not stated)	–[10 µM]	13µM	·	–[9.22 µM]	·
COC(=O)NCc1ccc2c(c1)OCO2	–	–	–	–	–
CCOC(=O)c1ccc2c(c1)C1C=CCC1C(C(=O)O)N2 (configuration not stated)	–	18µM	16µM	–	–
Cc1nc2c(-c3ccccc3)c[nH]n2c(=O)c1Cc1ccccc1	–	?	·	7.08µM	·
CCC(=O)N1CCc2cc(CNS(=O)(=O)c3ccc(NC(=O)CC(C)C)cc3)ccc21	·	·	·	·	–
O=C(/C=C/c1ccc(OCc2ccccc2)c(OCc2ccccc2)c1)c1cccnc1	–[1.9 µM]	7.1µM	–	–	?
O=C(CSCc1ccc(C(=O)O)cc1)Nc1ccc2ccccc2c1	·	·	·	40µM	·
COC(=O)CN1C(=O)C2(C(C#N)=C(N)Oc3ccccc32)C2=C1CC(C)(C)CC2=O (configuration not stated)	–	6.31µM	–	–[1.84 µM]	–
CCOC(=O)CSc1nc2ccccc2c(=O)n1CC	–[0.074 µM]	–	–	–	–
Cc1ccc(C)c(NC2=CC(=O)CC(C)(C)C2)c1C#N	–	13µM	–	–	?
[N-]=[N+]=N[C@@H]1[C@H](O)[C@H](CO)O[C@@H]1n1cnc2c(N)ncnc21	–[10 µM]	–[13.5 µM]	–	·	·
COc1cccc(CNC(=O)Cc2c(C(=O)O)c(C)cn2C)c1	·	·	·	·	–
Cn1c(C(=O)N2CCN(c3ncccn3)CC2)cc2c(=O)n(C)c3ccccc3c21	–	–	–	–	–
COc1cc(C(=O)NCCC(=O)NC(C)C)cc(OC)c1OC	–[10 µM]	–	·	–	–
O=C(CCl)NCCCCCCCCCNC(=O)CCl	–[10 µM]	0.18µM	–	–[9.22 µM]	–
Cc1nc2ccccc2c2oc(C(=O)NCc3ccccn3)cc12	–	?	–	?	–
Cn1c(N)c(C(=O)COC(=O)c2cc(-c3ccco3)nc3ccccc23)c(=O)n(Cc2ccccc2)c1=O	10µM	?	?	–	–
COc1ccc(C(=O)CCN2CCCCCC2)cc1	–	0.063µM	–	?	?
O=C1CN(C(=O)COC(=O)c2ccc[n+]([O-])c2)c2ccccc2N1	–[10 µM]	–	·	–	–
CCOC(=O)c1sc(=S)n(-c2cc(OC)ccc2OC)c1N	–[10 µM]	3.2µM	3.5µM	–	–
CC(=O)N1CCN(C(=S)c2ccc([N+](=O)[O-])cc2)CC1	–[10 µM]	22µM	32µM	–	–
O=C(N/N=C/c1sc(=O)n(-c2ccccc2)c1Cl)c1ccncc1	–[10 µM]	10µM	–	–	?
CCCSc1nc(C)c(-c2csc(C(C#N)=C3CCCC3)n2)cc1C#N	–	22µM	–	?	?
COc1ccc(-c2nc3cnc(N4CCNCC4)nc3n(C3CC3)c2=O)cc1	–	?	?	·	·
Cc1ccccc1NC(=O)COc1ccc2c(c1)OC(C)(C)CC2=O	–[10 µM]	14.1µM	·	–[9.22 µM]	·
SMILES	HTT ATP protect	ALDH1A1 block	HPGD block	HttQ103 aggreg	Lamin A splicing
O=C(COc1ccc([N+](=O)[O-])cc1)Nc1nc2c(s1)CCCC2	·	·	·	·	–
Cc1ccc(NC(=S)N/N=C/c2c(C)nn(-c3ccccc3)c2N2CCCC2)cc1	–[10 µM]	?	·	–	–
CCCCCC/C(C)=C1/SC(=S)NC1=O	–	?	12.6µM	–	–
CC1(C)O[C@@H]2O[C@H]([C@@H]3COC(C)(C)O3)[C@H](N)[C@H]2O1	–[10 µM]	–[13.5 µM]	–	·	·
COc1ncc2nc(-c3cccs3)c(=O)n(-c3ccccc3)c2n1	–	?	?	·	·
O=C(Cn1nc2c(cc1=O)CCCC2)Nc1ccccc1C(F)(F)F	·	·	·	·	–
CN(C)CCNC(=O)CCCN1C(=O)c2cccnc2Oc2ccc(Cl)cc21	·	·	·	·	–
Cc1ccc(OCCNC(=O)c2cncc(Br)c2)cc1C	–	–	–	?	?
COc1cc(OC)c(OC)cc1CN1CCN(c2ccc(F)cc2)CC1	–[10 µM]	·	·	–[9.22 µM]	·
Cc1nc(N2CCN(C(=O)COc3ccccc3)CC2)c2c(C)c(C)sc2n1	–	11µM	?	–	?
Cn1nc(-c2ccc(OCC(=O)Nc3ccccc3)cc2)c2ccccc2c1=O	–	–	28µM	–[9.22 µM]	?
O=C(O)C1CCCN1C(=O)Nc1ccc(Cl)cc1 (configuration not stated)	·	–	–	–	–
S=C(Nc1ccc2c(c1)OCO2)NC1CCN(Cc2ccccc2)CC1	–	13µM	–	–	–
COC(=O)CN1C(=O)N/C(=C/c2cc(Cl)c(OC)c(OC)c2)C1=O	–	3.98µM	·	–	·
Clc1cccc(-c2ccc(CNCCCN3CCOCC3)o2)c1	–	28µM	·	–	·
Cc1ccc(-c2nc(C)c(CCNS(=O)(=O)c3ccccc3F)s2)cc1	·	·	·	·	–
CCc1ccc(NC(=O)CCc2c(C)n(C)c3cc(-c4ccccc4C)nn3c2=O)cc1	·	·	·	·	–
Cc1ccc(CSCCNC(=O)c2ccc(C)cc2)cc1	–	?	·	–	?
COC(=O)CCCCCN1C(=O)/C(=C\c2ccncc2)SC1=S	–[10 µM]	25µM	·	–[9.22 µM]	·
CCOC(=O)C(C)Sc1nc2c(c(-c3cccs3)c1C#N)CCC2 (configuration not stated)	·	?	–	–	?
C/C(=N\NC(=O)c1cc2ccccc2cc1O)c1cc2ccccc2o1	–[10 µM]	·	·	–[9.22 µM]	·
O=C(CSc1n[nH]c(=O)n1Cc1ccco1)Nc1ccccc1Cl	–[10 µM]	·	·	–[9.22 µM]	·
Cc1cc(C)nc(NC=C2C(=O)OC(C)(C)OC2=O)n1	–[10 µM]	4µM	·	–[9.22 µM]	·
CCOc1cc(C(=O)NC(=S)Nc2ccc(Cl)c(C(=O)O)c2)cc(OCC)c1OCC	–[10 µM]	19µM	·	–[9.22 µM]	·
Cc1ccc(NC(=S)N2CCCC(CO)C2)c(C)c1 (configuration not stated)	–[10 µM]	–	·	–[9.22 µM]	·
SMILES	HTT ATP protect	ALDH1A1 block	HPGD block	HttQ103 aggreg	Lamin A splicing
COc1ccc(/C=N/NC(=O)c2cccc([N+](=O)[O-])c2)cc1OS(=O)(=O)c1ccc(C)cc1	–	13µM	–	–	–
CCc1ccc(S(=O)(=O)c2cn(C)c3cc(N4CCN(CC)CC4)c(F)cc3c2=O)cc1	·	·	·	·	–
COc1ccc(-c2c(C)nn(-c3ccccc3)c2N)cc1OC	–[10 µM]	–	–	–	–
O=C(NCCSC1CCCCC1)c1ccccc1	–	?	·	–[9.22 µM]	·
Cc1cc(C(=O)N/N=C/c2cc(Br)ccc2OC(=O)c2ccc(Br)cc2)n[nH]1	–[10 µM]	–	–	10µM	?
CCOc1cc(CNc2ccc3c(c2)CCC3)ccc1OC	–	20µM	–	–[9.22 µM]	–

Source: PubChem (National Center for Advancing Translational Sciences (NCATS))
